# PHOSPHO1 block: blocks human PHOSPHO1 phosphatase activity | 290,000 compounds, 1.1% hits | recombinant PHOSPHO1, absorbance phosphatase assay | AID 1565 | inhibition, % at 13.3 µM | Q8TCT1; in the data active = inhibition above about 60%
# Target sequence (Q8TCT1 whole entry, looked up): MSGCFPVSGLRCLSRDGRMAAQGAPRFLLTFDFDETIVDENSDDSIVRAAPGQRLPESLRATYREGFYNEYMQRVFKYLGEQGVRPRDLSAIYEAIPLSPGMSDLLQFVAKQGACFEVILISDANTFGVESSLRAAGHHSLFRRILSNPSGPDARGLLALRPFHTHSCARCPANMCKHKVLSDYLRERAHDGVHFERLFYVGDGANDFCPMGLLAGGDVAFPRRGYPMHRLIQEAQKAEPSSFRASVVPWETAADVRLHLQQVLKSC
# eIF4H inh: inhibitors of RNA binding by human eIF4H; Q15056; eIF4H fluorescence polarization binding assay; inhibition, % at 35 µM; 290,000 compounds, 0.94% hits;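 note: calls also rest on retests at 20 µM and on dose response follow-up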
# Efa HMGR inh: inhibitors of class II HMG-CoA reductase from Enterococcus faecalis; AID 1066; purified E. faecalis HMGR, NADPH absorbance 340 nm kinetic; 190,000 compounds, 0.41% hits; inhibition, % at 10 µM;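 active = inhibition above a set limit, the median over all tested compounds plus 3 SD, cut at about 9.5% in these data; inconclusive = no clear call, values can overlap the other calls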;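 note: enzyme runs in reverse so mevalonate oxidation gives rising NADPH absorbance; 0% = complete reaction with DMSO and 100% = background rate lacking mevalonate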
# PABP1 MLLE inh: inhibitors of microRNA-mediated deadenylation, human PABP1 MLLE binding | P11940 | GST-MLLE / FITC-PAM2 fluorescence polarization | inhibition, % at 20 µM | 360,000 compounds, 0.36% hits; in the data active = inhibition above about 35%, passing the limit was not always enough;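 note: plate controls were DMSO wells with GST-MLLE for no effect and wells lacking GST-MLLE protein for full effect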
# PABP polyA inh: PABP-poly(A) binding inhibition | 290,000 compounds, 1% hits | calls only at 35 µM | P11940 | PABP-poly(A) RNA binding, fluorescence polarization;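 note: calls also rest on retests at 20 µM and on dose response follow-up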
# Starred values were filed as active, the others as inactive; i = inactive; ? = inconclusive; · = no result shown; + = active, no number. In the library only some 2.4% were active in any assay of this set; here they are far more common. Unless noted, the rule behind the calls is not given here.
SMILES,PHOSPHO1 block,eIF4H inh,Efa HMGR inh,PABP1 MLLE inh,PABP polyA inh
CCc1c(O)nc(SCC(=O)Nc2ccccc2OC)n(-c2ccccc2C)c1=O,1,·,·,46*,·
COc1ccc(Nc2cccccc2=O)cc1,62*,6,-5,6,i
C=CCn1c(SCC(=O)NCc2ccco2)nc2ccccc2c1=O,17,-12,-2,11,?
O=C(CCc1ccccc1)NNC(=S)NC(=O)c1ccc(Cl)cc1,95*,6,-6,·,i
O=C(Nc1cccc2ccccc12)c1ccc2sc([C@@H]3O[C@H](CO)[C@H](O)[C@H](O)[C@H]3O)nc2c1,·,·,·,2,·
C#CCN(C[C@H]1[C@H](OC(=O)Nc2c(C)noc2C)[C@H](OC(=O)Nc2c(C)noc2C)C[C@@H](C(=O)OC)[C@H]1C(=O)OC)S(=O)(=O)c1ccc(C)cc1,·,·,·,5,·
COc1ccc(-c2nc(C)ncc2-c2csc(C)n2)c(O)c1,3,73*,-1,13,+
Oc1ccc(N=Cc2ccc(OCc3ccccc3)cc2)cc1,31,95*,-1,15,+
COc1ccc(N2C3=C(CC4=C2CCCC4=O)C(=O)CCC3)cc1,9,105*,-1,79*,+
CCn1ccc2cc(OC)ccc2c1=S,87*,0,-1,5,i
Oc1ccc(C2=Nn3c(nnc3-c3ccco3)SC2)cc1O,31,43,12*,-6,i
COc1ccc(Nc2nc3[nH]c(=O)cc(O)c3s2)cc1,21,56*,-4,-19,i
CCCNC(=S)Nc1ccc(S(N)(=O)=O)cc1,31,-2,0,9,i
Oc1cc2ccccc2cc1-c1n[nH]c(=S)o1,96*,9,-5,-4,i
Cc1ncc(C[n+]2csc(CCOC(=O)CC3C4CC5CC(C4)CC3C5)c2C)c(N)n1 (stereo not given),-2,28,-4,15,+
CCNc1nc(SCC(N)=O)nc2sc3c(c12)CCN(C)C3,-8,98,·,37,+
CC1(C)CC(=O)C=C(c2n[nH]nc2-c2ccc(F)c(F)c2)C1,·,·,·,16,·
c1cncc(-c2ccnc3ncnn23)c1,4,-1,0,11,i
CC1CCCCN1S(=O)(=O)c1ccc(S(=O)(=O)N2CCN(C)CC2)cc1 (stereo not given),35,-2,·,1,i
CCC1(CC)NC(=O)N(CC(=O)Nc2sc3c(c2C(N)=O)CCC3)C1=O,20,79*,1,-25,+
NC(=O)c1c(N)sc2c1CCCC2,92*,?,0,-5,?
CC(C)C[C@@H](CN1CCC[C@@H]1CN1C(=S)NC[C@@H]1Cc1ccc(O)cc1)N1C[C@H](Cc2ccc(O)cc2)N(CC2CCCCC2)C1=S,·,·,·,-11,·
CC1CN(C(=O)CCNS(=O)(=O)c2ccc(Br)cc2)CC(C)O1 (stereo not given),·,·,·,3,·
CC(=NCCc1c(C)[nH]c2ccc(OCc3ccccc3)cc12)C1=C(O)CC(c2ccccc2)CC1=O (stereo not given),20,-3,13*,16,i
Cc1ccc(C)c(C(=O)CSc2n[nH]c(C)n2)c1,47,-2,-1,16,i
SMILES,PHOSPHO1 block,eIF4H inh,Efa HMGR inh,PABP1 MLLE inh,PABP polyA inh
Cc1csc(NC(=O)c2ccc(C(=O)Nc3nc(C)cs3)cc2)n1,17,?,·,·,+
COc1ccc(C2C3=C(CC(C)(C)CC3=O)Nc3c2c(=O)n(C)c(=O)n3C)cc1OC (stereo not given),-8,+,-1,3,i
Cc1ccc(N2C(=O)CC(Sc3cccs3)C2=O)cc1 (stereo not given),16,-14,·,33,i
CC1=NN(c2ccc(Cl)c(C(=O)O)c2)C(=O)/C1=C\c1ccc(-c2ccc(C(=O)O)cc2)o1,-114,52*,-6,16,i
COC(=O)c1ccc(CNC(=O)c2c3c(nc4ccccc24)CCN(Cc2ccccc2)C3)cc1,12,87*,-2,-20,+
CCN1C(=O)[C@H]2[C@H]3CN=C(SC)N3[C@@](Cc3ccccc3)(C(=O)OC)[C@H]2C1=O,·,·,·,6,·
O=C1c2sccc2-c2cccc3cccc1c23,·,·,·,67*,·
Cc1cccc(-c2ncc(CN3CCN(CC(C)C)C(CCO)C3)cn2)c1 (stereo not given),41,-4,9.6*,3,i
Cc1ccc(N(CC(=O)N(C)Cc2ccccc2)S(C)(=O)=O)cc1C,·,-4,·,-2,i
CN(C)c1ccc(/C=C(\C#N)C(=O)c2ccccc2)cc1,51,?,·,i,?
CCC(CC)NC(=O)CSc1ccc(S(=O)(=O)N2CCCCC2)cn1,·,·,·,23,·
Cn1c(-c2ccccc2)cnc1SCC(=O)N1CCCc2ccccc21,-24,-8,-7,1,i
Cc1cccc(NC(=S)NNC(=O)c2sccc2C)c1,80*,1,0,19,i
COC(=O)Cc1ccc(OC2(C)CCN(Cc3ccc(-c4ccccn4)cc3)C2)cc1 (stereo not given),·,·,·,-2,·
Oc1ccc(N=Cc2ccc(-c3cccs3)s2)cc1,5,51*,-3,-3,i
COc1ccc(N2CC(C(=O)NCCCN3CCOCC3)CC2=O)cc1 (stereo not given),60*,-3,-2,5,i
COc1ccccc1OCCNc1nc2c(c(=O)n(C)c(=O)n2C)n1C,-2,-4,4,4,i
CN1CCN(S(=O)(=O)c2cccc(C(=O)Nc3sc4c(c3C(N)=O)CCCC4)c2)CC1,70*,-8,0,-16,i
CC(=O)Oc1ccc2c(=O)c(Oc3ccccc3)coc2c1OC(C)=O,-4,98*,2,4,+
CC1CN(C(=O)C2CCCC2)C(C)CN1C(=O)C1CCCC1 (stereo not given),60*,-9,2,4,i
CCOC(=O)C1(Cc2cccc(F)c2)CCN(C(=O)c2ccoc2C)CC1,63*,-2,-4,1,i
CCCNC(=O)c1onc(CSc2ccc(Cl)cc2)c1C(=O)NC(C)C,·,·,·,0,·
NC(=O)CSc1nnc(-c2ccc([N+](=O)[O-])cc2)o1,28,3,14*,-67,i
C[C@@H]1CN([C@@H](C)CO)C(=O)c2ccccc2-c2ccccc2CO[C@@H]1CN(C)S(=O)(=O)c1ccc(C(F)(F)F)cc1,·,·,·,-3,·
Cc1cc2c(c(=O)o1)C(Cc1ccccc1)C(C#N)=C(N)O2 (stereo not given),4,70*,-7,-15,+
SMILES,PHOSPHO1 block,eIF4H inh,Efa HMGR inh,PABP1 MLLE inh,PABP polyA inh
S=C(NN=C1C2CC3CC(C2)CC1C3)Nc1ccccc1,92*,10,-12,16,i
CCOC(=O)C(NC(=O)CC)(Nc1cc(C)on1)C(F)(F)F (stereo not given),-27,-4,0,2,i
COC(=O)Cc1c(C)nc2nc(NCc3ccc(Cl)cc3)[nH]n2c1=O,80*,2,1,3,i
Nc1nc(-c2ccc(Cl)cc2)nn1C(=O)c1cccnc1,-14,-4,-4,-11,i
CC(=O)N1CCc2c(sc(NC(=O)c3cccc(N4C(=O)CCC4=O)c3)c2C(N)=O)C1,53,57,·,-48,+
O=C(COc1ccccc1)NCc1nnc2c3ccccc3c(-c3ccccc3)nn12,-14,-13,-4,0,i
Cc1ccsc1C(=O)OC(C)C(=O)NC1CCCCC1C (stereo not given),·,·,·,3,·
COc1cccc(OCc2nnc(SCC(=O)NCc3ccco3)n2C)c1,8,0,-1,-17,i

# Screening results deposited in PubChem BioAssay by several laboratories.
